Measurements published in PubChem BioAssay (EPA / NIEHS).
Calls of active or inactive are those of the source. Rule for the calls: active = hit-call score of the fitted dose curve at least 0.9, where 1 is the maximum; inactive = score below 0.9.

The molecules below were run on urokinase plasminogen activator (uPA), PLAU (gene 5328) (assay: BSK_KF3CT_uPA: BioMAP Diversity Plus: KF3CT Assay for urokinase plasminogen activator (uPA) Biomarker Activity (AID 2283075)). Conditions: primary human keratinocytes with fibroblasts; actives raise or lower the signal.
Procedure, shortened: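 ELISA read-out of uPA 24 h after dosing human skin keratinocytes co-cultured with foreskin fibroblasts. Signal change fitted both ways relative to DMSO; sulforhodamine B on parallel cultures marks overt cytotoxicity.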
For `CCOP(=S)(OCC)Oc1nc(Cl)c(Cl)cc1Cl`, the outcome was “inactive”.
In the case of `CCOP(=S)(OCC)SCSP(=S)(OCC)OCC`, the outcome is reported as “inactive”.
For `CCOP(=S)(OCC)SCCS(=O)(=O)CC`, the outcome was “inactive”.
`CCOP(=S)(OCC)Oc1ccc(S(C)=O)cc1` (configuration not stated) was tested, and the outcome was “inactive”.
With `COC[C@H](C)N(C(=O)CCl)c1c(C)csc1C` the outcome was “inactive”.
`ClC(Cl)=C(Cl)C(Cl)=C(Cl)Cl` was tested, and the outcome was “inactive”.
`COC(=O)Cc1ccccc1` was tested, and the outcome was “inactive”.
In the case of `O=[N+]([O-])c1ccc(O)c([N+](=O)[O-])c1`, the outcome is reported as “inactive”.
In the case of `Nc1ncc([N+](=O)[O-])s1`, the outcome is reported as “inactive”.
For `NC(=S)Nc1ccccc1`, the outcome was “inactive”.
With `CCC(C)(C)c1ccc(O)c(C(C)(C)CC)c1` the AC50 was 7.77 µM (active).
`O=C(O)CCC(F)(C(F)(F)F)C(F)(F)F` was tested, and the outcome was “inactive”.
For `CCCCC(CC)CO[N+](=O)[O-]` (configuration not stated), the AC50 was 35.3 µM (active).

Each molecule was assayed on CD40, CD40 (gene 958) (assay: BSK_LPS_CD40: BioMAP Diversity Plus: LPS Assay for CD40 Biomarker Activity (AID 2283076)). Conditions: primary human HUVEC with PBMC; actives raise or lower the signal.
Procedure, shortened: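 In the LPS system of human endothelial cells with peripheral blood mononuclear cells, CD40 levels were read by ELISA 24 h post-treatment. Signal changes in either direction were fitted against the DMSO baseline, with parallel SRB protein staining.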
`O=C(O)C(Cl)(Cl)Cl` was tested, and the outcome was “inactive”.
`Oc1cccc2cccnc12` was tested, and the outcome was “inactive”.
In the case of `CC(=O)OC(c1ccccc1)C(Cl)(Cl)Cl` (configuration not stated), the outcome is reported as “inactive”.
In the case of `C[C@]12CCC(=O)C[C@@H]1CC[C@@H]1[C@@H]2CC[C@]2(C)[C@@H](O)CC[C@@H]12`, the outcome is reported as “inactive”.
With `COP(=S)(OC)Oc1ccc(Sc2ccc(OP(=S)(OC)OC)cc2)cc1` the AC50 was 20 µM (active).
For `C(=NC1CCCCC1)=NC1CCCCC1`, the AC50 was 27.4 µM (active).
In the case of `COc1cc(OC)nc(NC(=O)NS(=O)(=O)c2ncccc2C(=O)N(C)C)n1`, the outcome is reported as “inactive”.
With `CC12CC1(C)C(=O)N(c1cc(Cl)cc(Cl)c1)C2=O` (configuration not stated) the outcome was “inactive”.
`COC(=O)c1sccc1S(=O)(=O)NC(=O)Nc1nc(C)nc(OC)n1` was tested, and the outcome was “inactive”.
For `C=C(C)C(=O)[O][Sn]([CH2]CCC)([CH2]CCC)[CH2]CCC`, the AC50 was 0.148 µM (active).
With `CC(C)(C)c1cc(O)ccc1O` the AC50 was 5.75 µM (active).
With `CC(C)(c1ccccc1)c1ccc(O)c(C(C)(C)c2ccccc2)c1` the AC50 was 12.3 µM (active).
`CCCCCCCCc1ccc(O)cc1` was tested, and the AC50 was 31.5 µM (active).
In the case of `O=C(Nc1ccc2[nH]ccc2c1)c1cc2cc(F)ccc2n1Cc1cccc(F)c1`, the AC50 is reported as 8.35 µM (active).
For `O=C(OC1CCCCC1)c1ccccc1C(=O)OC1CCCCC1`, the AC50 was 15.5 µM (active).
With `C=CC(=O)OCCCCCC(C)C` the outcome was “inactive”.
With `CC(C)(C)CC(C)(C)c1ccc(O)cc1` the AC50 was 7.8 µM (active).
With `CCNc1nc(NC(C)(C)C)nc(SC)n1` the outcome was “inactive”.
In the case of `CC(=O)[O][Hg][c]1ccccc1`, the AC50 is reported as 1.62 µM (active).
`Nc1cccc2ccccc12` was tested, and the outcome was “inactive”.
For `ClCC(Cl)CCl`, the outcome was “inactive”.
`CCOP(=S)(OCC)Oc1nc(Cl)c(Cl)cc1Cl` was tested, and the AC50 was 20 µM (active).
In the case of `CCOP(=S)(OCC)SCSP(=S)(OCC)OCC`, the outcome is reported as “inactive”.
`CCOP(=S)(OCC)SCCS(=O)(=O)CC` was tested, and the outcome was “inactive”.
For `CCOP(=S)(OCC)Oc1ccc(S(C)=O)cc1` (configuration not stated), the outcome was “inactive”.
`COC[C@H](C)N(C(=O)CCl)c1c(C)csc1C` was tested, and the outcome was “inactive”.
With `ClC(Cl)=C(Cl)C(Cl)=C(Cl)Cl` the AC50 was 31.4 µM (active).
With `COC(=O)Cc1ccccc1` the outcome was “inactive”.
With `O=[N+]([O-])c1ccc(O)c([N+](=O)[O-])c1` the outcome was “inactive”.
In the case of `Nc1ncc([N+](=O)[O-])s1`, the outcome is reported as “inactive”.
In the case of `NC(=S)Nc1ccccc1`, the outcome is reported as “inactive”.
`CCC(C)(C)c1ccc(O)c(C(C)(C)CC)c1` was tested, and the AC50 was 13.6 µM (active).
With `O=C(O)CCC(F)(C(F)(F)F)C(F)(F)F` the outcome was “inactive”.
For `CCCCC(CC)CO[N+](=O)[O-]` (configuration not stated), the outcome was “inactive”.
